Source: PubChem
Most compounds without a hit are left out; they make up all but 1.6% or so of the library.
p53ts 39C kill: qHTS Screen for Compounds that Selectively Target Cancer Cells with p53 Mutations: Cytotoxicity of p53ts Cells at the Nonpermissive Temperature | Potency, µM (titrated, usually from 46.1 µM), hits mostly cytotoxic | H1299-p53A138V viability at 39C, ATP luminescence, 24 h | 130,000 compounds, 1.5% hits; note: nearly all actives have a fitted effect of over 55% in size
Peg3 imprint: qHTS Assay for Compounds that Induce Erasure of Genomic Imprints; mouse ES Peg3-LacZ reporter, beta-gal luminescence, 40 h; Potency, µM (doses to about 60.7 µM), most hits filed as activators; 110,000 compounds, 0.02% hits
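Gelatin-coated wells received 300 freshly trypsinized female ES cells with a Peg3LacZ-Neo reporter on the maternal allele, then incubated 40 hours at 37C. BetaGlo was added for 5 minutes at room temperature before a single luminescence read.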
p53ts 32C kill: qHTS Screen for Compounds that Selectively Target Cancer Cells with p53 Mutations: Cytotoxicity of p53ts Cells at the Permissive Temperature | 130,000 compounds, 0.93% hits | Potency, µM (series often up to 46.1 µM), hits mostly cytotoxic | H1299-p53A138V at 32C, ATP luminescence viability, 24 h; note: nearly all actives have a fitted effect of over 55% in size
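Viability by ATPlite luminescence after 24 h compound treatment (up to 46 uM) at the permissive 32C. Cells are H1299 carrying p53 A138V. Scale runs from DMSO basal to 100 uM tamoxifen as full kill; AC50 from Hill fits.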
Of the large screens only hits and unclear results are named; the others gave an inactive call. Calls come from the whole dose curve; as a rule, active = well fitted curve in the direction sought with a large enough effect; inconclusive = small, poorly fitted or top-dose-only effect, or another doubt; inactive = no such curve, though single readings can be large; an effect the other way counts as inactive or inconclusive.

C#CCOc1ccc(C2C(C(=O)OC)=C(C)NC3=C2C(=O)c2ccccc23)cc1OCC (configuration not stated)	none
COc1ccc(C(=O)NC(c2ccccc2Cl)c2cc(Cl)c3cccnc3c2O)cc1 (configuration not stated)	p53ts 39C kill 2.5µM
Cc1cc(Nc2ccc(N=Nc3ccc(O)c4ncccc34)cc2)nc(C)n1	none
CC(C)CC(=O)Nc1ccc(-c2cn3ccsc3n2)cc1	p53ts 39C kill 1µM, p53ts 32C kill 1µM
Cc1cnc(CNc2ncnc3ccc(-c4ccoc4)cc23)cn1	none
O=C(CSc1n[nH]c(-c2ccc(F)cc2)n1)N1CCN(c2ccc(F)cc2)CC1	none
CC(C)(C)c1cc(O)c(C(C)(C)C)cc1O	none
COc1ccc(NCc2ccccc2-c2nnc(-c3ccccc3)o2)cc1Cl	none
COC(=O)NC(c1ccccc1)C(C(=O)OC)C(=O)OC (configuration not stated)	none (no result: Peg3 imprint)
CCOC(=O)c1cnc2ccc(C(=O)OC)cc2c1Nc1ccc(N2CCOCC2)cc1	p53ts 39C kill 13µM, p53ts 32C kill inconclusive
CCCCN(CCCC)CC(O)Cn1cc(/C=C/C(=O)c2ccccc2)c2ccccc21 (configuration not stated)	p53ts 39C kill inconclusive, p53ts 32C kill inconclusive
CCc1nn(CC(=O)NCc2ccco2)c(=O)c2cc3cc(F)ccc3n12	none
CC(C)c1ccc(NC(=O)CN(C)S(=O)(=O)c2ccc3c(c2)n(C)c(=O)c(=O)n3C)cc1	none
CCCCCCCN(C(=O)CCl)c1ccccc1C	p53ts 39C kill 25µM, p53ts 32C kill inconclusive (no result: Peg3 imprint)
CCCCNC(=O)CCC(=O)NNc1nc2ccccc2c2nc(-c3ccccc3)nn12	p53ts 39C kill 12.6µM, Peg3 imprint inconclusive
O=C1C(=O)c2ccc(-c3ccccc3)cc2-c2ccccc21	none (no result: Peg3 imprint)
O=C1NCCCC2c3cc(O)c4ccccc4c3OC12N1CCCCC1 (configuration not stated)	p53ts 39C kill 7.94µM, p53ts 32C kill 6.31µM
Cc1cc(O)c(C(C)(C)C)cc1Sc1cc(C(C)(C)C)c(O)cc1C	p53ts 39C kill 16µM
COc1ccc(Nc2ccc3c(c2)=NC2(CCCCC2)[N+]=3[O-])cc1	p53ts 39C kill 6.3µM, p53ts 32C kill 5µM
CC(C)(C)c1ccc(OCC(=O)NCC2(N3CCOCC3)CCCCC2)cc1	p53ts 39C kill 16µM, p53ts 32C kill inconclusive
Cc1cccc(OCc2cc(=O)n3c(-c4ccccc4)csc3n2)c1C	none
COc1ccc(-c2noc(-c3nnn(-c4cc(C)ccc4C)c3N)n2)cc1	none
O=C(c1cc(-c2ccc3c(c2)OCO3)on1)N1CCN(c2ccccc2)CC1	p53ts 32C kill inconclusive
NS(=O)(=O)c1ccc(CCNC(=O)Cn2c(-c3cccs3)cc3ccccc32)cc1	none (no result: p53ts 39C kill, Peg3 imprint)
COc1ccc(NC(=O)Cn2c(=O)n(-c3ccccc3)c(=O)c3c4c(sc32)CCCC4)cc1	p53ts 39C kill 25.1µM, p53ts 32C kill inconclusive
Cc1cc2cc3c(cc2nc1SCC(=O)N1c2ccccc2CC1C)OCO3 (configuration not stated)	none (no result: Peg3 imprint)
COc1cc(/C=C(/C#N)c2nc(-c3cc4ccccc4oc3=O)cs2)ccc1O	none
OCc1ccccc1OCCOc1ccc(Cl)c2cccnc12	none
O=C(Oc1ccc2c(c1)OCO2)c1cccs1	none
Cc1cccc(OCCCCn2c(C3CC(=O)N(c4ccc(C)cc4C)C3)nc3ccccc32)c1 (configuration not stated)	p53ts 39C kill 25µM, p53ts 32C kill inconclusive
Cc1nc2ccccc2c(=O)n1/N=C/c1cn(-c2ccccc2)nc1-c1cccs1	none
Cc1csc2nc(-c3cccc(NC(=O)c4ccccc4Cl)c3)cn12	p53ts 39C kill inconclusive
COc1ccc(C(=O)N=c2nc3ccccn3s2)cc1	p53ts 39C kill 0.316µM, p53ts 32C kill 0.794µM
Cn1c(SCc2ccc(F)cc2)nc2ccc(C(=O)NCc3ccc(F)cc3)cc21	none
COc1cccc(N2CCN(C(=O)CCCn3c(=O)[nH]c4ccc(Br)cc4c3=O)CC2)c1	p53ts 32C kill 12.6µM
Cc1c(Cl)cccc1Nc1nn2c(=O)c3ccc(C(=O)NCCc4ccccc4)cc3nc2s1	p53ts 39C kill inconclusive, p53ts 32C kill inconclusive
COc1ccc(-c2nc3ccccc3s2)cc1O	p53ts 39C kill 2.51µM, p53ts 32C kill 5.01µM (no result: Peg3 imprint)
COc1ccc(CC(=O)NCC(c2ccc(N(C)C)cc2)N2CCOCC2)cc1 (configuration not stated)	none
Oc1cccc(-c2nc3ccccc3s2)c1	p53ts 39C kill 10µM, p53ts 32C kill 7.94µM
COc1ccc(Nc2c3c(nc4nncn24)CCC3)cc1Cl	none
Clc1ccc2c(c1)N(CCCN1CCCC13CCCCC3)c1ccccc1S2	none
CC(=O)C1=C(c2ccc(Cl)c(Cl)c2)N(C(C)=O)n2cnnc2S1	none
O=S(=O)(c1cccc(-c2nc3ccccc3s2)c1)N1CCCC1	none
COC(=O)c1ccc(C23CC2(C(NP(=O)(c2ccccc2)c2ccccc2)c2ccccc2)C3)cc1 (configuration not stated)	none
COc1ccc(-c2cc(C(=O)N3CCOCC3)no2)cc1OC	none
CCCOc1cccc(C2c3c(-c4ccccc4O)n[nH]c3C(=O)N2Cc2ccco2)c1 (configuration not stated)	p53ts 39C kill 31.6µM, p53ts 32C kill inconclusive
COc1ccc(C2c3c(n(C)c4ccccc34)C(=O)N2CC(=O)Nc2ccc(C)c(Cl)c2)cc1 (configuration not stated)	p53ts 39C kill inconclusive
O=C(NCCN1CCOCC1)c1cc2c(=O)n3ccccc3nc2n1Cc1ccccc1	none
COc1ccc(Br)cc1CNC(=O)c1cc2ccccn2n1	none
CCn1c(CC2C(=O)N(C)c3ccc(Br)cc32)nc2ccccc2c1=O (configuration not stated)	none
CCCCN1C(=O)C(O)(CC(=O)c2ccc(C(C)(C)C)cc2)c2ccccc21 (configuration not stated)	p53ts 39C kill 13µM, p53ts 32C kill inconclusive
Cc1noc(C)c1COC(=O)c1ccc(-c2nc3ccccc3s2)s1	none
Cc1csc(C(C#N)C(=O)c2cc3ccccc3o2)n1 (configuration not stated)	p53ts 39C kill 5µM, p53ts 32C kill 5µM
COc1ccc(C(=O)Nc2nnc(C(C)C)s2)cc1OC	none
CCCN(CCC)CCNC(=O)c1cc2c(-c3ccc(Cl)cc3)nn(C)c2s1	p53ts 39C kill 13µM
Cc1cccc(N2CCN(c3cc(C)nc4c(-c5ccc(Cl)cc5)c(C)nn34)CC2C)c1 (configuration not stated)	none
CCN(CC)CCNC(=O)c1ccc2c(=O)n3nc(Nc4cccc(Cl)c4C)sc3nc2c1	p53ts 39C kill 20µM, p53ts 32C kill inconclusive
O=C(NCCCN1CCN(c2ccccc2F)CC1)c1nnc(Cc2ccc(Cl)cc2Cl)o1	p53ts 39C kill inconclusive
CCC(C(=O)Nc1cc(Cl)ccc1OC)n1nc(-c2ccccc2)ccc1=O (configuration not stated)	none
COc1ccc(-n2ncc3c(NC4CCCC4)ncnc32)cc1	p53ts 39C kill 2µM, p53ts 32C kill 5µM
CCN1CCN(C(=O)c2cc3c(=O)n4ccccc4nc3n2Cc2ccccc2)CC1	p53ts 39C kill 12.6µM, p53ts 32C kill 12.6µM
CCOc1ccc(C(=O)c2cn(CC(=O)Nc3ccc(OC)cc3)c3cc4c(cc3c2=O)OCO4)cc1	none
COc1ccc(Nc2nc(N)c3cc(OC)c(OC)cc3n2)cc1	p53ts 39C kill 12.6µM, p53ts 32C kill inconclusive
O=P(O)(O)O[C@@H]1[C@H](O)[C@H](O)[C@@H](OP(=O)(O)O)[C@H](OP(=O)(O)O)[C@H]1O	none (no result: p53ts 39C kill, p53ts 32C kill)
Cc1nc(NC(=O)c2ccc(Br)s2)sc1C(=O)N(C)C	p53ts 39C kill inconclusive, p53ts 32C kill 13µM
O=C(NCc1cccnc1)c1ccc(CN2CCc3ccccc3C2)cc1	none (no result: Peg3 imprint)
CCOC(=O)c1cnc2ccc(Cl)cc2c1Nc1ccc(N2CCOCC2)cc1	none
OC[C@@H]1O[C@@H](n2cnc3c(Nc4ccccc4)ncnc32)[C@@H](O)[C@H]1O	none (no result: Peg3 imprint)
COc1ccc(-n2ncc3c(NC(C)C)ncnc32)cc1	p53ts 39C kill 13µM, p53ts 32C kill 13µM (no result: Peg3 imprint)
